The panel holds about 79,000 compounds, 15% with a hit somewhere; the sample as a whole holds those more often. Values without a mark were called inactive. Active and inactive are the calls of the source. No stated cut-off is given here; in the data, active means growth inhibition above about 70%; inactive means the rest.

The nature of the first assay: NCI Yeast Anticancer Drug Screen. Data for the sgs1 mgt1 strain (AID 161).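 Further: 0% = growth of cultures given vehicle only.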 The conditions noted are these: S. cerevisiae sgs1 mgt1 strain, at 50.0 µM (retest, dose inferred, filed as 5.0), active compounds read high. The method in brief:
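Growth of a repair-deficient yeast mutant was monitored after compound treatment and expressed as inhibition relative to vehicle-treated cultures.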
On to `CCOC(=O)/C=C(\CC(=O)OCC)C(=O)OCC`, for which the growth inhibition is 5%.

As for `Cc1cc(Cl)cc2c1NC(=O)C2(O)C(C)C(=O)c1ccc(Cl)cc1` (stereo not given), the growth inhibition is 77% (active).

As for `C=CS(=O)(=O)c1ccc([N+](=O)[O-])cc1`, the growth inhibition is 98% (active).

As to `Oc1cc(Br)ccc1/C=N/Nc1ccccn1`, the growth inhibition was 6%.

As to `CC(C)C(CC(C)(C)C)OC(=O)Nc1cccc2ccccc12` (stereo not given), the growth inhibition is 97% (active).

Take `CC(=O)[O-].O=C(N/N=C/c1ccccc1[O-])c1ccccc1.[Zn+2]`: the growth inhibition is 86% (active).

For `COc1cc(C2C(C(=O)Nc3ccc(Cl)c(Cl)c3)=C(C)NC(C)=C2C(=O)Nc2ccc(Cl)c(Cl)c2)ccc1O`, the growth inhibition was 2%.

For `[Ce+3].[Cl-].[O-]/N=C(\c1ccccc1)c1ccccn1.[O-]/N=C(\c1ccccc1)c1ccccn1.[O-]/N=C(\c1ccccc1)c1ccccn1`, the growth inhibition is 75% (active).

For `CCCCCCCCN1C(=O)c2ccccc2S1(=O)=O`, the growth inhibition is 94% (active).

As for `CC(=O)N(C1=C(Cl)C(=O)c2ccccc2C1=O)c1ccc(C)cc1`, the growth inhibition is 100% (active).

As for `COc1ccc(Cl)c(-c2cc(OC)c(N=N/C(=N/Nc3ccc([N+](=O)[O-])cc3)c3ccc([N+](=O)[O-])cc3)cc2Cl)c1`, the growth inhibition is -18%.

As for `CCOC(=O)CSC(=S)N1CCOCC1`, the growth inhibition is -6%.

Regarding `CC1(C)COC(c2cccc(C(O)c3ccc(Cl)cc3)c2)=N1` (stereo not given), the growth inhibition is 99% (active).

With `COc1ccc(/C=C/C(C(=O)O)C(=O)O)cc1`, the growth inhibition was 59%.

As for `COc1ccc2c(Cc3ccc(O)cc3)cncc2c1O`, the growth inhibition is 16%.

On to `COC1=CC23C=CC1[C@@H](c1ccccc1)C2=C(C)C(=O)N3C(=O)NC1CCCCC1` (stereo not given in full), for which the growth inhibition was 1%.

`O=c1c2c3c(sc2nc2n1N=C(c1ccc(Br)cc1)CS2)CCCC3`: the growth inhibition was -1%.

For `Cc1noc(NS(=O)(=O)c2ccc(N=Nc3cc(N=Nc4ccc(S(=O)(=O)Nc5onc(C)c5C)cc4)c4c(NC(=O)C(Cl)Cl)cccc4c3O)cc2)c1C` (tested in a mixture with another compound), the growth inhibition was 63%.

Regarding `CC(=O)OC1=CC2(OC(C)=O)CC(C)(C)C1C1C(=O)C=CC(=O)C12` (stereo not given), the growth inhibition was 13%.

In the case of `COC1CCC(/C(C#N)=C/c2ccco2)CC1` (stereo not given), the growth inhibition is 26%.

With `CCN(CC)CCNc1cc(C)nc2c1ccc1c2ccc2c(NCCN(CC)CC)cc(C)nc21`, the growth inhibition was 96% (active).

Take `O=c1sc(=S)[nH]c2ccccc12`: the growth inhibition is 41%.

Regarding `Oc1c(Br)ccc2c(O)c(Br)ccc12`, the growth inhibition is 98% (active).

Regarding `Nc1ccccc1CCc1ccccc1`, the growth inhibition was 85% (active).

On to `Cc1cc2c(cc1O)CC[C@@H]1[C@@H]2CC[C@]2(C)[C@@H](O)CC[C@@H]12`, for which the growth inhibition is -32%.

Take `O=c1c2ccccc2sc2c([N+](=O)[O-])ccc(NCCNCCO)c12`: the growth inhibition was 98% (active).

Consider `NC(=S)NNc1c([N+](=O)[O-])cnn(-c2ccccc2)c1=O`, for which the growth inhibition was -13%.

As to `COc1ccccc1NC(=O)c1ccccc1F`, the growth inhibition is -17%.

Consider `COc1ccc(/C=C2\SC(=S)N(/C=C(/C#N)C(=O)c3ccc4ccccc4c3)C2=O)cc1OC`, for which the growth inhibition is 98% (active).

As to `COC(=O)C1(OC(=O)CCC(=O)O)C(=O)NC2=C1C(=O)c1ccccc1C2=O` (stereo not given), the growth inhibition is 13%.

For `Cc1cc(=O)c2c(ccc3cc4ccccc4cc32)[nH]1`, the growth inhibition is 54%.

As to `CCc1nc(N)nc(N)c1-c1ccc(N(C)Cc2ccccc2)c([N+](=O)[O-])c1`, the growth inhibition is 37%.

For `O=C1CSC(c2ccccc2O)N1c1ccc(-n2c(-c3ccccc3)nc3ccccc3c2=O)cc1` (stereo not given), the growth inhibition is 50%.

For `O=C(C[P+](c1ccccc1)(c1ccccc1)c1ccccc1)c1ccc(Br)cc1`, the growth inhibition is 99% (active).

Take `O=NN(CCCl)C(=O)Oc1ccc(OC(=O)N(CCCl)N=O)cc1`: the growth inhibition is 99% (active).

Consider `Cc1cccc(C[N+](C)(C)CCCO)c1C`, for which the growth inhibition was 1%.

In the case of `CC(C)NC(=O)OCCS(=O)c1c(Cl)c(Cl)nn1C` (stereo not given), the growth inhibition was 53%.

Regarding `COC1=CC(=O)[C@H]2CC(C)=CC[C@]2(C)C1=O`, the growth inhibition was 0%.

Regarding `Oc1ccc(O)c2c(O)c3ccccc3c(O)c12`, the growth inhibition is 85% (active).

`O=[N+]([O-])c1cc(Br)cc(Br)c1O`: the growth inhibition is 38%.

Still in this assay, the particulars now being: S. cerevisiae sgs1 mgt1 strain, at 50.0 µM, active compounds read high.
For the molecule `CCOC(=O)/C=C(\CC(=O)OCC)C(=O)OCC`, the growth inhibition was 99.2% (active).

As to `Cc1cc(Cl)cc2c1NC(=O)C2(O)C(C)C(=O)c1ccc(Cl)cc1` (stereo not given), the growth inhibition is 99.5% (active).

With `C=CS(=O)(=O)c1ccc([N+](=O)[O-])cc1`, the growth inhibition was 99.5% (active).

Take `Oc1cc(Br)ccc1/C=N/Nc1ccccn1`: the growth inhibition was 15.6%.

Take `CC(C)C(CC(C)(C)C)OC(=O)Nc1cccc2ccccc12` (stereo not given): the growth inhibition was 61.8%.

On to `CC(=O)[O-].O=C(N/N=C/c1ccccc1[O-])c1ccccc1.[Zn+2]`, for which the growth inhibition was 55.8%.

On to `COc1cc(C2C(C(=O)Nc3ccc(Cl)c(Cl)c3)=C(C)NC(C)=C2C(=O)Nc2ccc(Cl)c(Cl)c2)ccc1O`, for which the growth inhibition was 88.7% (active).

With `[Ce+3].[Cl-].[O-]/N=C(\c1ccccc1)c1ccccn1.[O-]/N=C(\c1ccccc1)c1ccccn1.[O-]/N=C(\c1ccccc1)c1ccccn1`, the growth inhibition is 85.8% (active).

With `CCCCCCCCN1C(=O)c2ccccc2S1(=O)=O`, the growth inhibition was 73.8% (active).

`CC(=O)N(C1=C(Cl)C(=O)c2ccccc2C1=O)c1ccc(C)cc1`: the growth inhibition was 99.6% (active).

On to `COc1ccc(Cl)c(-c2cc(OC)c(N=N/C(=N/Nc3ccc([N+](=O)[O-])cc3)c3ccc([N+](=O)[O-])cc3)cc2Cl)c1`, for which the growth inhibition is 60.2%.

For `CCOC(=O)CSC(=S)N1CCOCC1`, the growth inhibition was -10.6%.

`CC1(C)COC(c2cccc(C(O)c3ccc(Cl)cc3)c2)=N1` (stereo not given): the growth inhibition was 72.5% (active).

Regarding `COc1ccc(/C=C/C(C(=O)O)C(=O)O)cc1`, the growth inhibition is 76% (active).

As to `COc1ccc2c(Cc3ccc(O)cc3)cncc2c1O`, the growth inhibition was -7.15%.

Regarding `COC1=CC23C=CC1[C@@H](c1ccccc1)C2=C(C)C(=O)N3C(=O)NC1CCCCC1` (stereo not given in full), the growth inhibition is 63.8%.

Take `O=c1c2c3c(sc2nc2n1N=C(c1ccc(Br)cc1)CS2)CCCC3`: the growth inhibition is -22.8%.

`Cc1noc(NS(=O)(=O)c2ccc(N=Nc3cc(N=Nc4ccc(S(=O)(=O)Nc5onc(C)c5C)cc4)c4c(NC(=O)C(Cl)Cl)cccc4c3O)cc2)c1C` (tested in a mixture with another compound): the growth inhibition is 75% (active).

Consider `CC(=O)OC1=CC2(OC(C)=O)CC(C)(C)C1C1C(=O)C=CC(=O)C12` (stereo not given), for which the growth inhibition was 68.2%.

With `COC1CCC(/C(C#N)=C/c2ccco2)CC1` (stereo not given), the growth inhibition was 78.2% (active).

With `CCN(CC)CCNc1cc(C)nc2c1ccc1c2ccc2c(NCCN(CC)CC)cc(C)nc21`, the growth inhibition was 54.5%.

Consider `O=c1sc(=S)[nH]c2ccccc12`, for which the growth inhibition was 78.9% (active).

In the case of `Oc1c(Br)ccc2c(O)c(Br)ccc12`, the growth inhibition was 92.5% (active).

Regarding `Nc1ccccc1CCc1ccccc1`, the growth inhibition is 41.8%.

With `Cc1cc2c(cc1O)CC[C@@H]1[C@@H]2CC[C@]2(C)[C@@H](O)CC[C@@H]12`, the growth inhibition is 68%.

For `O=c1c2ccccc2sc2c([N+](=O)[O-])ccc(NCCNCCO)c12`, the growth inhibition was 86.7% (active).

Consider `NC(=S)NNc1c([N+](=O)[O-])cnn(-c2ccccc2)c1=O`, for which the growth inhibition is 9.7%.

As for `COc1ccccc1NC(=O)c1ccccc1F`, the growth inhibition is 0.2%.

`COc1ccc(/C=C2\SC(=S)N(/C=C(/C#N)C(=O)c3ccc4ccccc4c3)C2=O)cc1OC`: the growth inhibition was 97.2% (active).

As for `COC(=O)C1(OC(=O)CCC(=O)O)C(=O)NC2=C1C(=O)c1ccccc1C2=O` (stereo not given), the growth inhibition is 47.8%.

Consider `Cc1cc(=O)c2c(ccc3cc4ccccc4cc32)[nH]1`, for which the growth inhibition is 45.8%.

For `CCc1nc(N)nc(N)c1-c1ccc(N(C)Cc2ccccc2)c([N+](=O)[O-])c1`, the growth inhibition is 3.1%.

As to `O=C1CSC(c2ccccc2O)N1c1ccc(-n2c(-c3ccccc3)nc3ccccc3c2=O)cc1` (stereo not given), the growth inhibition is 72.5% (active).

Consider `O=C(C[P+](c1ccccc1)(c1ccccc1)c1ccccc1)c1ccc(Br)cc1`, for which the growth inhibition is 96.8% (active).

In the case of `O=NN(CCCl)C(=O)Oc1ccc(OC(=O)N(CCCl)N=O)cc1`, the growth inhibition was 90.2% (active).

Take `Cc1cccc(C[N+](C)(C)CCCO)c1C`: the growth inhibition is -0.35%.

On to `CC(C)NC(=O)OCCS(=O)c1c(Cl)c(Cl)nn1C` (stereo not given), for which the growth inhibition is 42.4%.

As to `COC1=CC(=O)[C@H]2CC(C)=CC[C@]2(C)C1=O`, the growth inhibition is -4.75%.

`Oc1ccc(O)c2c(O)c3ccccc3c(O)c12`: the growth inhibition was 80.5% (active).

For `O=[N+]([O-])c1cc(Br)cc(Br)c1O`, the growth inhibition was 40.4%.

For the origin of these results see PubChem BioAssay (NCI).
